According to PubChem BioAssay (NCI):
This is part of a sample that, as a whole, favours compounds with a hit. Of some 83,000 tested, about 20% had one in any assay.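 Method: cells in 96-well plates; compound added at one concentration; 48 h incubation; percent growth measured; values under 10 scored active.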 Unmarked numbers belong to inactive results. The source made the active and inactive calls.

Tests used:
Assay in all cases: NCI-60 one-dose screen, 48 h (100 = growth as untreated, 0 = no growth, -100 = all killed)
Settings in all cases: 10 µM unless noted
SR leukemia = system: SR leukemia
RPMI-8226 leukemia = system: RPMI-8226 leukemia
OVCAR-8 ovarian = system: OVCAR-8 ovarian
OVCAR-5 ovarian = system: OVCAR-5 ovarian
OVCAR-4 ovarian = system: OVCAR-4 ovarian
SK-OV-3 ovarian = system: SK-OV-3 ovarian
IGROV1 ovarian = system: IGROV1 ovarian
OVCAR-3 ovarian = system: OVCAR-3 ovarian
HS 578T breast = system: HS 578T breast
NCI/ADR-RES ovarian = system: NCI/ADR-RES ovarian
T-47D breast = system: T-47D breast
BT-549 breast = system: BT-549 breast
MDA-MB-435 melanoma = system: MDA-MB-435 melanoma
SW-620 colon = system: SW-620 colon
MCF7 breast = system: MCF7 breast
HCT-116 colon = system: HCT-116 colon
HCC-2998 colon = system: HCC-2998 colon
KM12 colon = system: KM12 colon

Row | SMILES | growth (SR leukemia) | growth (RPMI-8226 leukemia) | growth (OVCAR-8 ovarian) | growth (OVCAR-5 ovarian) | growth (OVCAR-4 ovarian) | growth (SK-OV-3 ovarian) | growth (IGROV1 ovarian) | growth (OVCAR-3 ovarian) | growth (HS 578T breast) | growth (NCI/ADR-RES ovarian) | growth (T-47D breast) | growth (BT-549 breast) | growth (MDA-MB-435 melanoma) | growth (SW-620 colon) | growth (MCF7 breast) | growth (HCT-116 colon) | growth (HCC-2998 colon) | growth (KM12 colon)
1 | N#Cc1c(N)n2c(nc1=Nc1ccc([N+](=O)[O-])cc1)sc1cc(Cl)ccc12 | 34.7% | 49.7% | 94.5% | 101% | 86.1% | 76.4% | 82.3% | 108% | 79% | 95.2% | 78.2% | 116% | 97.9% | 96.4% | 77.6% | 94.3% | 144% | 97.2%
2 | Cc1c(C)c2c(c(C)c1NC(=O)/C=C\C(=O)O)CCC(C)(CCCC(C)CCCC(C)CCCC(C)C)O2 (stereo unspecified) | 9.98% (active) | 30.6% | 35.9% | 87.6% | 39.4% | 54.6% | 56.8% | 43.2% | 57.4% | 43.1% | 54.5% | -58.5% (active) | 50.9% | 30% | 51.2% | 4.08% (active) | 79.8% | 29.2%
3 | COc1cc2c(cc1OC)-c1ccc3cc4c(cc3c1N(CCCn1ccnc1)C2)OCO4 | 7.86% (active) | 0.821% (active) | 44.7% | 103% | 67.9% | 20.7% | 38.3% | 33.5% | 91.5% | 94.4% | -18.4% (active) | 32.1% | 61.1% | 39.3% | 14% | 20% | 82.8% | 
4 | CCN(CC)CCOC(=O)Nc1ccccc1Cl | 102% | 88.8% | 104% | 110% | 120% | 108% | 101% | 108% | 109% | 110% | 98.6% | 81.3% | 108% | 101% | 101% | 72.7% | 101% | 103%
5 | COc1cc(-c2ncn(/C=C\c3nnco3)n2)cc(C(F)(F)F)c1 | 6.43% (active) | 76.4% | 19.8% | 37.9% | 15.4% | 38.9% | 22.3% | -20.8% (active) | 19.3% | 27.1% | 28.9% | -13.8% (active) | 2.34% (active) | 14.6% | 8.23% (active) | 3.16% (active) | 7.01% (active) | 10.7%
6 | CC(C)(O)c1cccc(F)c1 | 96.9% | 103% | 107% | 99.3% | 112% | 135% | 104% | 127% | 103% | 102% | 140% | 104% | 103% | 103% | 98.4% | 93.8% | 105% | 103%
7 | Cc1nc(Nc2ccc(NC(=S)Nc3ccccc3)cc2)c2ccccc2n1 | 80.5% | 98.6% | 101% | 110% | 121% | 107% | 99.8% | 118% | 96% | 107% | 87.6% | 113% | 112% | 106% | 77.4% | 101% | 104% | 104%
8 | CC(=O)Nc1ccc2c(c1)Cc1c(F)cccc1-2 | 98.2% | 94.1% | 95.2% | 106% | 106% | 115% | 98.8% | 105% | 115% | 107% | 76.6% | 109% | 107% | 102% | 35.9% | 108% | 94.2% | 91.5%
9 | CNC(=O)c1cc(Oc2ccc3nc(NC(=O)Nc4cc(C(F)(F)F)cc(C(F)(F)F)c4)sc3c2)ccn1 | -27.6% (active) | -14.1% (active) | -68.2% (active) | -26.1% (active) | -77.2% (active) | -58% (active) | -48.5% (active) | -76.5% (active) | -20.4% (active) | -38.2% (active) | -39.6% (active) | -46.9% (active) | -13.6% (active) | -36.1% (active) | 0.0531% (active) | -56.1% (active) | 5.71% (active) | 
10 | CN(C)c1ccc2cc(-c3ccc(Cl)c(Cl)c3)c(N)nc2c1 | -29% (active) | 13.3% | 21% | 55.4% | 9.09% (active) | 60.4% | 42% | 31% | 62.4% | 15.9% | 18.6% | 48.3% | 22.4% | 30.1% | 24.3% | 13.3% | 44.7% | 
11 | COc1cc2c(cc1OC)-c1ccc3cc4c(cc3c1N(CCN(C)C)C2)OCO4 | 1.13% (active) | -41.1% (active) | -24.7% (active) | 8.24% (active) | 26.7% | -21.2% (active) | -31.2% (active) | 8.78% (active) | -2.39% (active) | 72.3% | -12.3% (active) | -2.52% (active) | 40% | 9.79% (active) | 4.64% (active) | -85.8% (active) | 26.7% | 
12 | NC(N)=N/N=C/CO | 92% | 103% | 103% | 104% | 96% | 102% | 108% | 107% | 112% | 95.5% | 108% | 96.7% | 106% | 106% | 98.3% | 94.1% | 119% | 102%
13 | CN(C)CCN1C(=O)c2cccc3c(-c4ccc(-c5nc6c7ccccc7c7ccccc7c6[nH]5)cc4)ccc(c23)C1=O | 38.6% | 54.9% | 52% | 123% | -2.99% (active) | 109% | 96.3% | 117% | 117% | 88.1% | 86.7% | 104% | 114% | 86% | 36.2% | 65.1% | 104% | 75.8%
14 | CCCCCCCSc1ccc(C(=O)O)cc1 | 104% | 92.1% | 95.7% | 110% | 93.9% | 102% | 101% | 118% | 128% | 109% | 107% | 112% | 96% | 105% | 84.3% | 99.3% | 114% | 
15 | Cc1cc(=O)[nH]c(N/N=C/c2cc(Br)ccc2O)n1 | 28.4% | 31.2% | 16.7% | 39.1% | 7.34% (active) | 19.1% | -0.435% (active) | 6.58% (active) | 69% | 10.2% | 25% | 17.2% | 47.3% | 40.3% | 1.32% (active) | 5.04% (active) | 32.5% | 34.6%
16 | OC(CBr)c1ccnc2ccccc12 (stereo unspecified) | 98.7% | 87.4% | 98.2% | 106% | 110% | 105% | 102% | 106% | 99.6% | 101% | 89.1% | 92% | 100% | 104% | 96.3% | 90.7% | 103% | 99.3%
17 | CN1CCN(c2ccc(Nc3ncc(Cl)c(NC[C@@H]4CCCO4)n3)cc2)CC1 | -0.801% (active) | 29.5% | 27.5% | 18.1% | 29.7% | 28.6% | 23.4% | 42.8% | 6.95% (active) | 31.3% | 62.2% | 33.3% | 44% | 7.44% (active) | 9.61% (active) | 4.74% (active) | 60.7% | 9.71% (active)
